Assay [1] concerns the target Albumin (Bos taurus) (UniProt P02769). Nature of the assay: compounds binding labelled BSA control protein – biochemical, small-molecule microarray, Alexa647 label, 635/667 nm fluorescence, artefact control for SMM control protein annotation, profiling panel (AID 1118).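 Note: score merges 667 nm emission intensity and signal-to-noise per printed compound spot.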 Conditions: BSA-A647 binding, fluorescence 635 nm, higher = more signal.
The nature of assay [2]: probe aXIP binding to arrayed compounds – biochemical, NeuroSMM set, 635/667 nm fluorescence, primary screen (AID 1119).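 Note: probe is the protein aXip251-270 applied at 1 µg/mL to compound-printed slides; binding of probe to printed compounds measured as 667 nm fluorescence plus signal to noise.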 Conditions: small-molecule microarray, higher = more signal, called active from +8 up or from −8 down.
A short description of assay [3]: probe aNOTCH3 binding on compound microarray – biochemical, small-molecule microarray, 635/667 nm fluorescence, primary screen (AID 1120).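 Note: probe is a biotin-tagged antibody raised against NOTCH3 rather than NOTCH3 protein; score merges spot fluorescence near 667 nm with spot signal to noise.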 Conditions: higher = more signal.
Assay [4] can be described thus: probe aNOTCH2 binding on compound microarray – biochemical, small-molecule microarray, 635/667 nm fluorescence, primary screen (AID 1121).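 Note: score merges feature fluorescence read at 667 nm with its signal to noise.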 Conditions: higher = more signal.
Assay [5] has as its target Carbonic anhydrase 2 (Homo sapiens) (UniProt P00918). Nature of the assay: compounds binding carbonic anhydrase 2 – biochemical, small-molecule microarray, Alexa647-labelled CAII, profiling panel (AID 1122). Conditions: CAII-A647 binding fluorescence, higher = more signal.
The nature of assay [6]: COS7 lysate on small-molecule microarray, probe aHis, 635 nm (AID 1123).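 Note: z-score combines 667nm fluorescence intensity with signal-to-noise per printed compound spot.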 Conditions: COS7 cell lysate, fluorescence, higher = more signal.
Assay [7] is described as follows: probe aLAP1 signal on lysate-treated microarray – cell lysate, small-molecule microarray, COS7 lysate, primary screen (AID 1124).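 Note: lysate comes from COS7 cells expressing LAP1 and is applied at 0.3 µg/mL; score merges spot fluorescence near 667 nm with signal-to-noise over triplicate slides.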 Conditions: probe aLAP1, fluorescence, higher = more signal.
In assay [8] the test system is Sam68 (KHDRBS1). Nature of the assay: compounds binding KHDRBS1 protein – biochemical, small-molecule microarray, 635 nm fluorescence, primary screen (AID 1125).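 Note: score merges 667 nm channel intensity with signal to noise over triplicate slides.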 Conditions: higher = more signal.
Assay [9] has as its system Chordin-like protein 2 (CHRDL2). In words: compounds binding chordin-like 2 – biochemical, small-molecule microarray, 635 nm fluorescence, primary screen (AID 1126).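 Note: printed compound slides probed with Chrdl2 protein at 4 µg/mL for 1 h at 4 C; score merges 667 nm emission intensity with signal to noise over three replicate slides.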 Conditions: fluorescence 635 nm, higher = more signal.
The target in assay [10] is Concanavalin-A (Canavalia ensiformis) (UniProt P02866). Nature of the assay: compounds binding concanavalin A lectin – biochemical, small-molecule microarray, Alexa647 label, 635 nm, artefact control for SMM control protein annotation, primary screen (AID 1127).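 Note: z combines 667 nm emission intensity with signal-to-noise across three replicate slides.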 Conditions: ConA-A647 binding fluorescence, higher = more signal.
Sequence of Concanavalin-A (Canavalia ensiformis) (P02866 whole entry, looked up): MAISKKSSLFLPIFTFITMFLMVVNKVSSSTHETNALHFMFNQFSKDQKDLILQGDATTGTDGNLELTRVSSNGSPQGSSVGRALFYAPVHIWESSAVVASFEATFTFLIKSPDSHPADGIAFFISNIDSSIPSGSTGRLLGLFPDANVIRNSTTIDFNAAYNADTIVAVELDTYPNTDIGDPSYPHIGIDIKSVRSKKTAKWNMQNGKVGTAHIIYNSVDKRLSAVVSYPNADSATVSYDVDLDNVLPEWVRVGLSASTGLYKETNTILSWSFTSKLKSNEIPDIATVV
The nature of assay [11]: compounds binding Alexa647 anti-His antibody – biochemical, small-molecule microarray, 635 nm fluorescence, artefact control for SMM control protein annotation, primary screen (AID 1128).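 Note: score merges feature fluorescence with signal-to-noise for each printed compound spot.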 Conditions: higher = more signal.
Assay [12] concerns Human papillomavirus type 1a E7 protein (residues 1-88). In words: HPV1a E7 small-molecule binders, primary screen, biochemical, small-molecule microarray, residues 1-88, 635 nm (AID 1129). Conditions: small-molecule microarray binding, fluorescence 635 nm; higher = more signal.
Assay [13] deals with Focal adhesion kinase 1 (Homo sapiens) (UniProt Q05397). Nature of the assay: PTK2 protein binding on printed compound slides – biochemical, small-molecule microarray, 635/667 nm fluorescence, BSA, DTT, primary screen (AID 1130).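 Note: composite of spot emission at 667 nm and signal to noise over triplicate slides.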 Conditions: 635 nm fluorescence, higher = more signal.
Sequence of Focal adhesion kinase 1 (Homo sapiens) (Q05397 whole entry, looked up): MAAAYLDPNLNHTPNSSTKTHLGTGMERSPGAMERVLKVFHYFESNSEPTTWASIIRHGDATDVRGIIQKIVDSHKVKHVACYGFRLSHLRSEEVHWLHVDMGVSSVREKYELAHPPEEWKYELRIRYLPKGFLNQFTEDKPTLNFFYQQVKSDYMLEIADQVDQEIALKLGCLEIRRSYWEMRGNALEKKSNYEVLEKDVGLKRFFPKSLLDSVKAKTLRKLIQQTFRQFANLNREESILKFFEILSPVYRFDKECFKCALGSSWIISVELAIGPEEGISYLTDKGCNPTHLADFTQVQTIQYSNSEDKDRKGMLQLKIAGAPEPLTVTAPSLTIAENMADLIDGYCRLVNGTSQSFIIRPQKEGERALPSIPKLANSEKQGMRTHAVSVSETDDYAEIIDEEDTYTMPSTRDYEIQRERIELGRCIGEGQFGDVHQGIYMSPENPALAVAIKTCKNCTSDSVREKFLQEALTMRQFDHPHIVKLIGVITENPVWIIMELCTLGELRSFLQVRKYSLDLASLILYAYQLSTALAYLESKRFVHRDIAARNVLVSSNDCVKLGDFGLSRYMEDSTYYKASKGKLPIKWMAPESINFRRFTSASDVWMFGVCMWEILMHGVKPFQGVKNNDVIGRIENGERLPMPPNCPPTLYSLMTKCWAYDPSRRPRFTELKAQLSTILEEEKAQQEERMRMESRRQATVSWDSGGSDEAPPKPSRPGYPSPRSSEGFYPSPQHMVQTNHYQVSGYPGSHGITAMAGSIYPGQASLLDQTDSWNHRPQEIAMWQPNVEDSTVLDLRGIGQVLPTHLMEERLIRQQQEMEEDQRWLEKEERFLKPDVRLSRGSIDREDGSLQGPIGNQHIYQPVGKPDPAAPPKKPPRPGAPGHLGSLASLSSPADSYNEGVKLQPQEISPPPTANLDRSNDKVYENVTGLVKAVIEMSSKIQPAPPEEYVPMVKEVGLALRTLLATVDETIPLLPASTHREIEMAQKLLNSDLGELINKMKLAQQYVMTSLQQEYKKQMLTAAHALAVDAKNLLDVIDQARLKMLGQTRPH
Assay [14] concerns Fibrinogen (Alexa647-labelled). Nature of the assay: Alexa647-fibrinogen binding to printed small molecules – biochemical, small-molecule microarray, 635/667 nm fluorescence, artefact control for SMM control-protein annotation, profiling panel (AID 1131).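 Note: z-score merges 667 nm fluorescence with per-spot signal-to-noise over triplicate slides.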 Conditions: fibrinogen-A647 binding fluorescence, higher = more signal.
Assay [15] has as its target Follistatin (Homo sapiens) (UniProt P19883). Nature of the assay: FST protein binding to printed compounds – biochemical, small-molecule microarray, 635/667 nm fluorescence, primary screen (AID 1132). Conditions: 635 nm fluorescence, higher = more signal.
The target of assay [16] is Fibroblast growth factor 2 (Homo sapiens) (UniProt P09038). In words: basic fibroblast growth factor binding to printed compounds – biochemical, small-molecule microarray, 635/667 nm fluorescence, primary screen (AID 1133). Conditions: FGF2, fluorescence 635/667, higher = more signal.
Sequence of Fibroblast growth factor 2 (Homo sapiens) (P09038 whole entry, looked up): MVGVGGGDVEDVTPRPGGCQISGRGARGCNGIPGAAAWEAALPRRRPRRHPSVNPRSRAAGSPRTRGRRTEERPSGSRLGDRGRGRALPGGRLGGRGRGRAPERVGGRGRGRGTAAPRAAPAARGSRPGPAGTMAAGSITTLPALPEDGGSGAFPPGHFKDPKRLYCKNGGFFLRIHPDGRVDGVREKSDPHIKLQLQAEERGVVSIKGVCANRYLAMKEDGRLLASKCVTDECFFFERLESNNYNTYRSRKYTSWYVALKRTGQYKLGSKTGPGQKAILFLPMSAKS
Assay [17] is described as follows: JC-1 mitochondrial potential readout, lung cancer cells – cell-based, A549, JC-1 fluorescence, basal, 24 h, 100 nL, profiling panel (AID 1138).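 Note: A549 lung adenocarcinoma cells under basal conditions with no added stimulus; test concentration not given here.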 Conditions: higher = more signal.
The test system of assay [18] is Lefty1. Nature of the assay: Lefty1 protein binding to printed compounds – biochemical, small-molecule microarray, 635/667 nm fluorescence, primary screen (AID 1139). Conditions: fluorescence 635/667, higher = more signal.
The test system of assay [19] is wheat germ agglutinin (Triticum aestivum), Alexa647-labelled. In words: Alexa647-WGA lectin binding to printed small molecules – biochemical, small-molecule microarray, 635/667 nm fluorescence, artefact control for SMM control-protein annotation, profiling panel (AID 1140).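 Note: score merges 667 nm feature emission with signal to noise over triplicate slides.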 Conditions: WGA-A647 binding, 635 nm fluorescence, higher = more signal.
For assay [20], the target named is Luciferin 4-monooxygenase (Photinus pyralis) (UniProt P08659). Nature of the assay: inhibition of purified Photinus pyralis luciferase – biochemical, luminescence, purified enzyme, 2006 set, primary screen (AID 1141).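 Note: cell-free assay with purified firefly luciferase at 100 ng per well in PBS; test concentration not given here.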 Conditions: purified firefly luciferase, SteadyGlo luminescence, 30 min; higher = more signal, called active from +8 up or from −8 down.
Sequence of Luciferin 4-monooxygenase (Photinus pyralis) (P08659 whole entry, looked up): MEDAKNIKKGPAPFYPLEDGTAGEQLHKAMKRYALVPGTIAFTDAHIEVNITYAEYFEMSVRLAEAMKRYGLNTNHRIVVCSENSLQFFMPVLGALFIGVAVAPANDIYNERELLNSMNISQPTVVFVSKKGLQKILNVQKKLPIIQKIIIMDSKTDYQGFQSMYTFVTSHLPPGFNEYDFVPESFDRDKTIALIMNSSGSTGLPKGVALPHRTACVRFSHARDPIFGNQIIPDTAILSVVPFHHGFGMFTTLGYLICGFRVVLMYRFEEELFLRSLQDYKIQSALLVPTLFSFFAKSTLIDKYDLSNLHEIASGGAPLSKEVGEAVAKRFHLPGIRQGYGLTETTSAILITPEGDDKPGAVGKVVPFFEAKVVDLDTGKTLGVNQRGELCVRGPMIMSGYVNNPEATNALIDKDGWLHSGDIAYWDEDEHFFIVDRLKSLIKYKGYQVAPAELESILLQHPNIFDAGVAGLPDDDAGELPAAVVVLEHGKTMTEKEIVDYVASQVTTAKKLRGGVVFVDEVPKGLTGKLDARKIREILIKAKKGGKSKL

Each structure is given as a SMILES string. Active and inactive are the calls of the source.

Sequence of Follistatin (Homo sapiens) (P19883 whole entry, looked up): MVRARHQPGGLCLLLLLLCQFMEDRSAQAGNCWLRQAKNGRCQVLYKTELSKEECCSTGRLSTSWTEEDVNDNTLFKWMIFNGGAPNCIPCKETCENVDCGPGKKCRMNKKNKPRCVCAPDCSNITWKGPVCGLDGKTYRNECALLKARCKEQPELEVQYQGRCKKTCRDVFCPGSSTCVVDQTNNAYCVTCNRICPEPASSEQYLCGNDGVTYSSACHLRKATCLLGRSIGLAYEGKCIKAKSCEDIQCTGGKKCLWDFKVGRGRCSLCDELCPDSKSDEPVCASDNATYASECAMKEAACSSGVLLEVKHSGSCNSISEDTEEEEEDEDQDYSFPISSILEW
Sequence of Albumin (Bos taurus) (P02769 whole entry, looked up): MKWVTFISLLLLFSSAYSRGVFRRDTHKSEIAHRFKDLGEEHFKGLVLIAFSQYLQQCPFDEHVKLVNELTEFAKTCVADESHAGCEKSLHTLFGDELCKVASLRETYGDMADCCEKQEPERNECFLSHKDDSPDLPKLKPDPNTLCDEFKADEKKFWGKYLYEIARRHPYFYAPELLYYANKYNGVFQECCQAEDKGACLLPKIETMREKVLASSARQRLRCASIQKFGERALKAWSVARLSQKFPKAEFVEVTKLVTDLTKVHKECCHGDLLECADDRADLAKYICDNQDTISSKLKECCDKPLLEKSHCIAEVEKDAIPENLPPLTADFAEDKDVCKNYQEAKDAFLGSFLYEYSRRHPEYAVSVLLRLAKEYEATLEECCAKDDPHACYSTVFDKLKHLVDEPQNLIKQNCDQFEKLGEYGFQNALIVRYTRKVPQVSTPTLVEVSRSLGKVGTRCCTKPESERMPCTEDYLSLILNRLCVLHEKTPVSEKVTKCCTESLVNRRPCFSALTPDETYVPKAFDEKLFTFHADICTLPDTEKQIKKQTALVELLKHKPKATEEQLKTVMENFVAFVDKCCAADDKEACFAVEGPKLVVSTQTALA

On to `C[C@H]1CC[C@@H](C(=O)O)N[C@@H]1c1ccc(C#Cc2ccccc2)cc1`, for which the composite z-score in assay [1] was 0.213; in assay [3], 0.0876; in [4], -0.0907; in assay [5] it was 0.863; in [6], 0.803; in assay [7], 0.707. In addition, the composite z-score was found to be 1.22 in assay [8]; 1.34 in assay [9]; 1.1 in assay [10]; 1.53 in [11]; 1.06 in assay [12]; 0.454 in assay [13]. Also, the composite z-score in assay [14] worked out at 0.918; in assay [15], 1.07; in assay [16], 0.551; in assay [18], 0.608; in assay [19], 1.11. The composite Z-score in assay [2] is 0.142 (inactive). The z-score is -2.02 in assay [17] and -9.82 (active) in assay [20].

As to `CC(=O)OC[C@H]1O[C@H](CC=NO[C@H](C)c2cn([C@@H]3COC[C@H]3O)nn2)C=C[C@@H]1OC(C)=O`, the composite z-score in assay [1] is 0.834; in [3] it was -0.182; in assay [4], -0.153; in assay [5], -0.0556; in [6], -0.426; in assay [7], -0.16. Moreover, the composite z-score in assay [8] is -0.378; in [9], 0.85; in assay [10], -0.152; in [11], 0.606; in [12], 0.179; in assay [13], -0.0621. In addition, the composite z-score in assay [14] was 0.897; in assay [15] it was 0.356; in assay [16] it was 0.396; in assay [18], 0.42; in assay [19] it was -0.0712. Moreover, the composite Z-score in [2] is 0.195 (inactive). In addition, the z-score is -0.17 in assay [17] and -0.63 (inactive) in [20].

Consider `O=C1[C@H]2[C@H]3[C@H](O)[C@H](O)CC(=NOC[C@@H](O)COCc4ccco4)[C@@H]3CC[C@H]2C(=O)N1Cc1ccccc1`, for which the composite z-score in assay [1] was -0.123; in [3] it was 0.121; in [4] it was -0.102; in assay [5], 0.552; in assay [6] it was 0.654; in [7] it was 0.173. Besides, the composite z-score in assay [8] is 1.3; in assay [9], 1.4; in assay [10], -0.193; in assay [11], 0.381; in assay [12], 1.26; in assay [13], 0.728. The composite z-score is -0.956 in assay [14]; 1.37 in assay [15]; 0.962 in [16]; 0.941 in [18]; 0.265 in [19]. Moreover, in [2], the composite Z-score is -0.0662 (inactive). The values for the z-score in assay [17] and in assay [20] were 0.0705 and 1.2 (inactive), respectively.

`C#CCCCON=C1[C@H]2CCn3c(=O)n(Cc4cc5c(cc4Cl)OCO5)c(=O)n3[C@H]2[C@H](O)[C@@H]2O[C@H]12`: the composite z-score in assay [1] is -0.252; in [3], -0.0178; in [4] it was -0.106; in assay [5] it was -0.0303; in assay [6], -0.138; in assay [7] it was -0.122. Moreover, the composite z-score is 0.431 in [8]; 0.424 in [9]; 0.656 in assay [10]; 0.229 in assay [11]; 0.522 in [12]; -0.383 in assay [13]. For the same compound, the composite z-score is 0.0676 in assay [14]; 0.751 in [15]; 0.486 in assay [16]; 0.748 in assay [18]; -0.232 in assay [19]. Besides, the composite Z-score in assay [2] was -0.141 (inactive). Moreover, the z-score in assay [17] was 0.146; in assay [20], 0.303 (inactive).

In the case of `COC(=O)[C@H](C)NC(=O)CCC1CC(OC(=O)NCc2cccc3ccccc23)CC2(CCCC(COC(=O)NCc3ccccc3)O2)O1` (stereo not given in full), the composite z-score is -0.0725 in assay [1]; 0.062 in assay [3]; -0.104 in [4]; 0.288 in assay [5]; 0.763 in assay [6]; -0.206 in [7]. Further, the composite z-score in assay [8] turned out to be 1.26; in assay [9], 0.7; in assay [10], 0.984; in assay [11], 0.432; in assay [12], 0.976; in assay [13], 0.388. For the same compound, the composite z-score amounted to 0.893 in assay [14]; 0.729 in [15]; 0.846 in assay [16]; 1.17 in assay [18]; 0.22 in assay [19]. Also, the composite Z-score in assay [2] is 0.142 (inactive). Besides, the z-score in assay [17] is -0.139; in assay [20], 1.09 (inactive).

`COC(=O)CC=C[C@@H](C)[C@@H](C=NOC(C)CN1CCCCc2nc(C)c(C)cc21)OC` (stereo not given in full): the composite z-score is 0.276 in assay [1]; 0.227 in assay [3]; -0.0439 in assay [4]; 0.301 in assay [5]; 0.043 in [6]; -0.0856 in [7]. For the same compound, the composite z-score in [8] is 1.28; in assay [9] it was 1.29; in [10], 0.235; in assay [11], 1.4; in assay [12], 0.981; in [13], 0.847. Besides, the composite z-score in [14] amounted to 0; in assay [15] it was 1.14; in [16], 0.368; in assay [18], 1.24; in assay [19], 0.259. Further, the composite Z-score in assay [2] was -0.472 (inactive). The z-score in assay [17] was 0.855; in assay [20], -0.183 (inactive).

Take `O=C1C=C[C@@H](O)[C@@H]2[C@@H]3C(=O)N(Cc4ccc5c(c4)OCO5)C(=O)[C@@H]3CC[C@@H]12`: the composite z-score in [1] is 0.147; in assay [3], 0.123; in assay [4], -0.0567; in [5], -0.137; in assay [6], 0.163; in assay [7], 0.129. The composite z-score is 0.627 in [8]; 0.761 in [9]; 0.748 in [10]; 0.314 in assay [11]; 0.867 in [12]; 0.185 in assay [13]. Further, the composite z-score in assay [14] was 0.546; in [15] it was 0.382; in assay [16] it was 0.569; in assay [18], 0.585; in assay [19], 0.0599. The composite Z-score in assay [2] was -0.88 (inactive). The z-score was -0.635 in [17] and -0.276 (inactive) in [20].

As to `CC(CCN1CCCc2nc(C)c(C)cc21)=NO[C@@H](C)c1cn([C@H](CO)Cc2ccccc2)nn1`, the composite z-score was -0.139 in assay [1]; 0.184 in [3]; -0.0282 in assay [4]; 0.074 in [5]; 0.531 in [6]; -0.0771 in assay [7]. Also, the composite z-score was determined as 0.477 in assay [8]; 0.801 in assay [9]; 0.497 in [10]; 0.14 in assay [11]; 0.0974 in assay [12]; 0.338 in assay [13]. The composite z-score in assay [14] stood at 0.279; in [15], 0.764; in [16] it was 0.957; in assay [18], 0.671; in [19] it was 0.152. For the same compound, the composite Z-score in assay [2] is 0.344 (inactive). Moreover, the z-score in [17] was -0.088; in assay [20], -0.224 (inactive).

With `C[C@H]1CC[C@@H](C(=O)O)N[C@@H]1c1cccc(N2CCCC2=O)c1`, the composite z-score was -0.0315 in [1]; -0.173 in assay [3]; -0.14 in assay [4]; -0.192 in [5]; -0.101 in assay [6]; -0.127 in [7]. For the same compound, the composite z-score in assay [8] was 0.0706; in assay [9], 0.456; in assay [10] it was 0.116; in assay [11], -0.0817; in assay [12], 0.675; in assay [13], -0.0555. Moreover, the composite z-score in assay [14] was 0.25; in assay [15], 0.412; in [16] it was 0.229; in assay [18], 0.132; in assay [19], -0.368. In [2], the composite Z-score was -0.38 (inactive). Also, the z-score in [17] was 1.21; in assay [20], -1.21 (inactive).

The values are drawn from PubChem BioAssay.
